Out of some 31,000 sequences screened, about 1,400 (4.5%) were called active. Many of the other results were omitted from the sample, so actives are more common in it than they were. Values without a mark were called inactive.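 How the source made its calls: active means median seed-adjusted z-score above 1 or below -1; inactive means the rest.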
Assay: Novel Modifiers of Survival Motor Neuron (SMN) Protein: Gene Identification via Genome-wide siRNA Screen;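 further: luminescence tracks full-length SMN protein made from the SMN2 reporter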
Conditions: HEK293T SMN2-luciferase reporter, siRNA knockdown, 72 h; actives lie on both sides
How it was run: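 Each of three siRNAs per gene is reverse-transfected (1 pmol) into reporter HEK293T cells whose luciferase output tracks SMN protein level. After 72 h culture, ONE-Glo luminescence is control-normalized, log10-transformed and MAD-standardized; Common Seed Analysis deprioritizes seed-driven hits.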
GCGUGUUCGUGCACGUCUATT against MOBKL2A gave a median seed-adjusted z-score of 0.268. CUAUCAUGGAAGAUGCUGATT against B3GNT4 gave a median seed-adjusted z-score of 0.124. GGCCGCUGCUUGUUUGUCATT against SLC13A3 showed a median seed-adjusted z-score of 0.0434. Sequence CGCUACCUGUCCCUGUAUATT against GPR6 has a median seed-adjusted z-score of 0. GCACAGGCAUCAUCGGGAATT against SGSH showed a median seed-adjusted z-score of 0.383. GGCGAUUAGGAAACAUGAATT against PRKX showed a median seed-adjusted z-score of 0.0341. GCUUUGAUUUCACCAACAATT against GCM2 showed a median seed-adjusted z-score of -0.241. With GCAAGACCACGCUCCUUUATT against ARL11 the median seed-adjusted z-score was 1 (active). CGAUGUAUGACGAGGAAAATT against BTNL3 gave a median seed-adjusted z-score of 0. With GUAGCUUGCUACUCCAGAATT against POLR2D the median seed-adjusted z-score was -3.79 (active). GGCAAACGAGUGUGCUUCATT against FAM47B showed a median seed-adjusted z-score of -0.0631. Sequence CAUCAGUCAUAAUGCCUAUTT against MAP1D has a median seed-adjusted z-score of 0.155. Sequence GAGGCAAUAUGAAACGAGUTT against CKMT2 has a median seed-adjusted z-score of -0.862. Work on GGUCAACUCUCUACUGAUATT against ARHGAP29 yielded a median seed-adjusted z-score of -0.0483. CCUCUAACGUACCAUCUAATT against OLAH gave a median seed-adjusted z-score of -0.44. In the case of GCAGUAGACUGAGCAGCAATT against TMTC4, the median seed-adjusted z-score is reported as -1.16 (active). GAAUGUUGACUCUACUGCATT against POLR3K gave a median seed-adjusted z-score of 0.504. Work on GGUACAUCGCGAUAUCAAATT against YSK4 yielded a median seed-adjusted z-score of -0.181. GGACCAACCCAGAAUCGUATT against MAOB gave a median seed-adjusted z-score of 0. With GGCAAGAUCUGUACCGUGATT against HPN the median seed-adjusted z-score was -0.0237. Work on GACCUACUCUAGUGACAGATT against TRERF1 yielded a median seed-adjusted z-score of -0.0952. With GGCUAGUAGCUGAACUUCATT against DIMT1L the median seed-adjusted z-score was 0.0156. Work on GGAAGGAUCAAACUACAAATT against AATF yielded a median seed-adjusted z-score of 0.182. For GGAAGGAACCAUCCAGUAATT against POLR2L, the median seed-adjusted z-score was -1.19 (active). With CAAUAGAUCAAGUUAUACATT against KPNA5 the median seed-adjusted z-score was -0.174. For CCAAUACUAACAUCUUCAATT against MCART1, the median seed-adjusted z-score was -0.605. CCAUUAUCGCUGUCUUCUATT against CXCR7 gave a median seed-adjusted z-score of -0.511. GGCUGUACAUCUGGACCAATT against NFKBIE gave a median seed-adjusted z-score of -0.452. With CAUUAUCUAUUCUAGACAATT against TTC18 the median seed-adjusted z-score was -1.15 (active). CGAACGAAGAAGAGCCGAATT against NFATC2 showed a median seed-adjusted z-score of 0.183. For GGGUUACCCUGGUCAUUAATT against ZNHIT2, the median seed-adjusted z-score was -0.339. With CGCCCGCGAUUACUACCAUTT against HSPA12B the median seed-adjusted z-score was -0.141. CCUUCUAAUUCGCAAGGUATT against REL gave a median seed-adjusted z-score of -0.358. Sequence GCUGGUACAUGACAUCCGATT against GGT7 has a median seed-adjusted z-score of 0.135. For GCAAGGGUCUCGGAUUAUATT against TMPRSS12, the median seed-adjusted z-score was 0.0961. For GAUACUAGCUAUUUUGACATT against MAST2, the median seed-adjusted z-score was 0.27. With GGUUGCUAUAUGUUCCGAATT against MLL the median seed-adjusted z-score was 0.227. With CCAGAUAAAUCUAUAGCAATT against RCOR1 the median seed-adjusted z-score was -1.13 (active). GCUACUAACAUUACUCCAATT against FOLH1 gave a median seed-adjusted z-score of 0.148. For GGAACACUAUGAUGAGUUUTT against U2AF1, the median seed-adjusted z-score was 2.08 (active). Sequence CAGAUAUUAUGAAGAAUUUTT against GALNS has a median seed-adjusted z-score of 0.0287. For AGAUAACAGCAUGGAUUUATT against MMD, the median seed-adjusted z-score was 0.193. With CCUGGAUCCAAAUAGCGAATT against SMARCA2 the median seed-adjusted z-score was -0.458. GCACUAUCCAGUUUGUGGATT against TUBA3E showed a median seed-adjusted z-score of -0.35. GGACUUGGAUUAUGAACUATT against COL6A3 gave a median seed-adjusted z-score of 0.341. For CAUCGGUGCCCAGAAGUCATT against SSBP4, the median seed-adjusted z-score was 0.254. In the case of CUAUGACCCUUACCCGUAUTT against FMOD, the median seed-adjusted z-score is reported as -1.32 (active). GUACCUGCGGGAUUACUCATT against CCT7 showed a median seed-adjusted z-score of -0.246. Sequence CAACUGCAAGAGGACUGUATT against SLC10A4 has a median seed-adjusted z-score of 0.069. With UACUGUCUCUAGUCUUUUUTT against SEC11B the median seed-adjusted z-score was 1.04 (active). For AUUUAUUUGUUGAGGUUAUTT against PIM3, the median seed-adjusted z-score was -1.01 (active). In the case of GGAGCGGUUCAGAUCAAUATT against RAB39, the median seed-adjusted z-score is reported as -0.408. GAAUGUUAGUAGACGGGUUTT against IKZF5 gave a median seed-adjusted z-score of 0.399. Work on CAGUCAAGCUUGGAGUUAATT against SYTL3 yielded a median seed-adjusted z-score of 0.236. With AGCUCUUUGCUACAGAUGATT against ACAD8 the median seed-adjusted z-score was 1.06 (active). In the case of AGCUUUUGUUGAGAGUUCATT against YY1, the median seed-adjusted z-score is reported as 1.94 (active). CCCUCUCAGUACUACGCUATT against ZMYND10 gave a median seed-adjusted z-score of 0.255. In the case of CCAGGAGAUCUUUGCCUUUTT against SLC4A3, the median seed-adjusted z-score is reported as -0.7. For GAUUGUCUUCGGUCUAUUATT against STAM, the median seed-adjusted z-score was 0. For GCACUAGCAGAGUCCGAAATT against OPRK1, the median seed-adjusted z-score was -1.08 (active). For GGACGAGAAUGGGAAGAUUTT against ARD1A, the median seed-adjusted z-score was -1.05 (active). Work on GUCCGUUAACUAUCUGUUATT against GNAI3 yielded a median seed-adjusted z-score of 0.0656. GCCUACAUGUUUCUGCUGATT against RHO showed a median seed-adjusted z-score of -0.267. Work on GAACCAACCUGUCAAGUGATT against SELL yielded a median seed-adjusted z-score of 0.554. Sequence CCCUCCAUGGAAUAGAAUATT against FCER1A has a median seed-adjusted z-score of -0.0293. For GGUGCGGAGAGAUGAGAUATT against PPM1M, the median seed-adjusted z-score was 0. Work on CUUUCGGUUUGAAGAAUAATT against ZC3H15 yielded a median seed-adjusted z-score of 0.191. For GGUAUAAACGCGUCCAGCATT against MAFB, the median seed-adjusted z-score was 0.674. With CAGAAUAAAUCACACCCUATT against INSL3 the median seed-adjusted z-score was -0.037.

Source: PubChem BioAssay AID1347426 (Functional Genomics Laboratory (NCATS/FGL), 2020)
